# Results taken from article PMC11995724, “Antibiotic target discovery by integrated phenotypic and activity-based profiling of electrophilic fragments” (Cell chemical biology, 2025).
# In all, about 3,200 compounds went through this assay and about 110 (3.4%) showed an effect of 50% or more. This is one part of a sample in which strong results are shown more often than they occur.
# Test system: T1, V. cholerae SAD30
# T1 construct: SAD30
# Parameters: species or system S. aureus MSSA476 (TSB) or V. cholerae SAD30 (LB); 384-well bacterial growth screen at 25 uM, OD600 relative to DMSO control
# Conditions: relative growth, OD600, LB; 25 µM; inhibitor
row,SMILES,% of control remaining
1,"N#Cc1ccccc1N1C(=O)C=CC1=O [10-B13, 2-(2,5-dioxo-2,5-dihydro-1H-pyrrol-1-yl)benzonitrile]",22.7547%
2,"COc1ccccc1CNC(=O)C(C)Cl (stereo not drawn) [5-M21, 2-chloro-N-[(2-methoxyphenyl)methyl]propanamide]",101.376%
3,"CC(C)NC(=O)C(C#N)=Cc1ccccc1 [8-L05, 2-cyano-3-phenyl-N-(propan-2-yl)prop-2-enamide]",76.8865%
4,"O=C(CCl)NCCOc1cccc(F)c1 [6-G03, 2-chloro-N-[2-(3-fluorophenoxy)ethyl]acetamide]",108.75%
5,"CC(NC(=O)CCl)C(=O)N1CCCCC1C (stereo not drawn) [5-M06, 2-chloro-N-[1-(2-methylpiperidin-1-yl)-1-oxopropan-2-yl]acetamide]",96.6691%
6,"Cc1ccc(N2C(=O)C=CC2=O)c(C)c1 [10-N07, 1-(2,4-dimethylphenyl)-2,5-dihydro-1H-pyrrole-2,5-dione]",22.5989%
7,"Cc1cc(C(=O)C(C)Cl)c(C)n1Cc1ccco1 (stereo not drawn) [10-E06, 2-chloro-1-{1-[(furan-2-yl)methyl]-2,5-dimethyl-1H-pyrrol-3-yl}propan-1-one]",94.9153%
8,"C=CC(=O)N[C@H]1CCO[C@@H]1c1ccnn1C(C)C (racemic) [3-K05, rac-N-[(2R,3R)-2-[1-(propan-2-yl)-1H-pyrazol-5-yl]oxolan-3-yl]prop-2-enamide]",98.7943%
9,"C=CC(=O)NC(c1nc(C)cs1)C1CC1 (stereo not drawn) [3-D21, N-[cyclopropyl(4-methyl-1,3-thiazol-2-yl)methyl]prop-2-enamide]",100.912%
10,"O=C(CCl)c1ccc2[nH]c(=O)[nH]c2c1 [10-I14, 5-(2-chloroacetyl)-2,3-dihydro-1H-1,3-benzodiazol-2-one]",105.513%
11,"O=C(CCl)Nc1c(Cl)cc(Cl)cc1Cl [5-B16, 2-chloro-N-(2,4,6-trichlorophenyl)acetamide]",98.3503%
12,"Cc1cc(C(=O)CCl)c(C)n1-c1cccc(Cl)c1 [10-N18, 2-chloro-1-[1-(3-chlorophenyl)-2,5-dimethyl-1H-pyrrol-3-yl]ethan-1-one]",92.4216%
13,"O=C(CCl)c1ccc(Oc2ccccc2)cc1 [10-G20, 2-chloro-1-(4-phenoxyphenyl)ethan-1-one]",25.2484%
14,"Cc1ccccc1N1C(=O)CSC1=C(C#N)C(=O)N1CCCCC1 [8-B12, 2-[3-(2-methylphenyl)-4-oxo-1,3-thiazolidin-2-ylidene]-3-oxo-3-(piperidin-1-yl)propanenitrile]",78.1101%
15,"COc1ccc(C=C(C#N)C(=O)Nc2ccc(Cl)c(Cl)c2)cc1 [8-C03, 2-cyano-N-(3,4-dichlorophenyl)-3-(4-methoxyphenyl)prop-2-enamide]",89.395%
16,"C=CC(=O)NCCc1nc(-c2ccccc2)nn1C [2-M12, N-[2-(1-methyl-3-phenyl-1H-1,2,4-triazol-5-yl)ethyl]prop-2-enamide]",85.4096%
17,"O=C(CCl)Cc1cccc(F)c1 [10-C11, 1-chloro-3-(3-fluorophenyl)propan-2-one]",7.637%
18,"CCc1ccc(C(=O)CCl)cc1 [10-F18, 2-chloro-1-(4-ethylphenyl)ethan-1-one]",26.1835%
19,"CCc1nocc1CN(C)C(=O)CCl [5-B11, 2-chloro-N-[(3-ethyl-1,2-oxazol-4-yl)methyl]-N-methylacetamide]",90.6168%
20,"O=C(CCl)NCCCc1ccccc1 [4-N04, 2-chloro-N-(3-phenylpropyl)acetamide]",112.487%
21,"Cc1cccc2[nH]cc(C(=O)CCl)c12 [10-H09, 2-chloro-1-(4-methyl-1H-indol-3-yl)ethan-1-one]",100.526%
22,Cc1cccc(-n2cc(C(=O)CCl)nn2)c1 [10-L07],5.299%
23,"COc1ccc(N2C(=O)C=CC2=O)c(OC)c1 [10-J15, 1-(2,4-dimethoxyphenyl)-2,5-dihydro-1H-pyrrole-2,5-dione]",26.9628%
24,"CCC(NC(=O)CCl)c1ccc(C)cc1 (stereo not drawn) [4-K17, 2-chloro-N-[1-(4-methylphenyl)propyl]acetamide]",97.3043%
25,"C=CC(=O)N1CCCC(c2nn(C)cc2C(N)=O)C1 (stereo not drawn) [1-D07, 1-methyl-3-[1-(prop-2-enoyl)piperidin-3-yl]-1H-pyrazole-4-carboxamide]",92.9746%
26,"COc1cc(Cl)c(C)cc1NC(=O)C(C)Cl (stereo not drawn) [6-C15, 2-chloro-N-(4-chloro-2-methoxy-5-methylphenyl)propanamide]",86.6054%

row,SMILES,% of control remaining
1,"CC(Cl)C(=O)NCCc1ccc(F)cc1 (stereo not drawn) [6-F06, 2-chloro-N-[2-(4-fluorophenyl)ethyl]propanamide]",86.757%
2,"Cc1coc(C)c1C(=O)CCl [10-M11, 2-chloro-1-(2,4-dimethylfuran-3-yl)ethan-1-one]",109.41%
3,"CC(NC(=O)CCl)c1ccc2c(c1)CCCC2 (stereo not drawn) [4-B03, 2-chloro-N-[1-(5,6,7,8-tetrahydronaphthalen-2-yl)ethyl]acetamide]",113.867%
4,"Cc1nc2n(n1)CCN(C(=O)C(C)Cl)C2 (stereo not drawn) [5-A04, 2-chloro-1-{2-methyl-5H,6H,7H,8H-[1,2,4]triazolo[1,5-a]pyrazin-7-yl}propan-1-one]",108.438%
5,"CC(Cl)C(=O)Nc1ccc2c(c1)CCC2 (stereo not drawn) [5-C19, 2-chloro-N-(2,3-dihydro-1H-inden-5-yl)propanamide]",86.9181%
6,"CCn1cc(N2C(=O)C=CC2=O)cn1 [10-I21, 1-(1-ethyl-1H-pyrazol-4-yl)-2,5-dihydro-1H-pyrrole-2,5-dione]",56.731%
7,"O=C(CCl)c1ccccn1 [10-J03, 2-chloro-1-(pyridin-2-yl)ethan-1-one]",0%
8,"O=C(CCl)Nc1cc2c(cc1[N+](=O)[O-])OCCCO2 [4-O05, 2-chloro-N-(8-nitro-3,4-dihydro-2H-1,5-benzodioxepin-7-yl)acetamide]",108.001%
9,O=C(CCl)c1cn(-c2ccc(F)cc2)nn1 [10-F05],0.6234%
10,"COc1cc(Cl)c(C)cc1NC(=O)C(C#N)=CC=Cc1ccccc1 [8-A21, N-(4-chloro-2-methoxy-5-methylphenyl)-2-cyano-5-phenylpenta-2,4-dienamide]",93.0659%
11,"CCCCNC(=O)C(C#N)=Cc1ccc2c(c1)OCCO2 [9-G11, N-butyl-2-cyano-3-(2,3-dihydro-1,4-benzodioxin-6-yl)prop-2-enamide]",85.724%
12,"Cc1cc(C(=O)CCl)c(C)n1CCc1ccc(F)cc1 [10-G14, 2-chloro-1-{1-[2-(4-fluorophenyl)ethyl]-2,5-dimethyl-1H-pyrrol-3-yl}ethan-1-one]",97.7206%
13,"CC(Cl)C(=O)NCc1csc2ccccc12 (stereo not drawn) [7-C11, N-[(1-benzothiophen-3-yl)methyl]-2-chloropropanamide]",69.5192%
14,"Cc1n[nH]c(C)c1C=C(C#N)C(=O)Nc1cc(Cl)cc(Cl)c1 [8-M08, 2-cyano-N-(3,5-dichlorophenyl)-3-(3,5-dimethyl-1H-pyrazol-4-yl)prop-2-enamide]",68.3209%
15,"CSc1ccccc1NC(=O)CCl [4-E11, 2-chloro-N-[2-(methylsulfanyl)phenyl]acetamide]",92.3011%
16,"CC1CN(c2ccc(NC(=O)C(C#N)=Cc3ccco3)cc2)CC(C)O1 (stereo not drawn) [9-J09, 2-cyano-N-[4-(2,6-dimethylmorpholin-4-yl)phenyl]-3-(furan-2-yl)prop-2-enamide]",84.3644%
17,"Cc1cccc(CC(=O)CCl)c1 [10-I19, 1-chloro-3-(3-methylphenyl)propan-2-one]",92.7333%
18,"CCc1cccc2c(C(=O)CCl)c[nH]c12 [10-C12, 2-chloro-1-(7-ethyl-1H-indol-3-yl)ethan-1-one]",24.3133%
19,"COc1ccc(C=C(C#N)C(=O)Nc2cccc(C)c2)cc1 [8-M03, 2-cyano-3-(4-methoxyphenyl)-N-(3-methylphenyl)prop-2-enamide]",85.4521%
20,"Cc1cc(NC(=O)CN(C)C(=O)C(C)Cl)no1 (stereo not drawn) [7-M19, 2-chloro-N-methyl-N-{[(5-methyl-1,2-oxazol-3-yl)carbamoyl]methyl}propanamide]",81.8107%
21,"CN(c1ccccc1)S(=O)(=O)c1cccc(NC(=O)CCl)c1 [4-H04, 2-chloro-N-{3-[methyl(phenyl)sulfamoyl]phenyl}acetamide]",111.106%
22,"Cc1cc(C(=O)CCl)c(C)n1-c1ccc(Cl)cc1 [10-H18, 2-chloro-1-[1-(4-chlorophenyl)-2,5-dimethyl-1H-pyrrol-3-yl]ethan-1-one]",103.331%
23,"CC(C)C(=O)Nc1ccc(C(=O)CCl)cc1 [10-D04, N-[4-(2-chloroacetyl)phenyl]-2-methylpropanamide]",37.405%
24,"O=C(CCl)Nc1nc2c(s1)CCc1ccccc1-2 [6-D03, 2-chloro-N-{4H,5H-naphtho[1,2-d][1,3]thiazol-2-yl}acetamide]",105.868%
25,"CC(Cl)C(=O)N(C)CCOc1ccc(Cl)cc1 (stereo not drawn) [6-C12, 2-chloro-N-[2-(4-chlorophenoxy)ethyl]-N-methylpropanamide]",74.0165%
